From PubChem BioAssay (NCATS)
Records with an inconclusive call do not appear. Where a call stands in place of a potency, no number is given. Activity calls are given as the source filed them. Calls come from the whole dose curve; as a rule, active = well fitted curve in the direction sought with a large enough effect; inconclusive = small, poorly fitted or top-dose-only effect, or another doubt; inactive = no such curve, though single readings can be large; an effect the other way counts as inactive or inconclusive.

Assays:
[1] = molecular target: Arylsulfatase A (Homo sapiens) (UniProt P15289); assay: qHTS screen for enhancers of Arylsulfatase A (ASA1): LOPAC Validation Assay (AID 720538)
Procedure, shortened: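 Enhancer assay in patient-derived MLD fibroblasts carrying ASA-I179S: 48 h compound exposure at 37 C, then 14 h room-temperature pNCS turnover (0.5 mM final) in lysis buffer. Read by fluorescence at 525/598 nm after NaOH stop.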

[2] = qHTS for compounds that reverse cellular toxicity of Amyloid beta (A-beta) peptide in yeast: LOPAC Validation Assay (AID 720559)
Procedure, shortened: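 Rescue of A-beta toxicity was scored as yeast growth by 600 nm absorbance after 48 hr at 30 C with compound. Normalization used DMSO (negative) and equimolar ferric chloride plus clioquinol (positive).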

[3] = qHTS for Activators of Parkin Expression: LOPAC Validation Assay (NLuc Reporter) (AID 720572; note: potency is the fitted concentration of half-maximal effect)
Procedure, shortened: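 Parkin promoter-driven FLuc/NLuc neuronal reporter cells; 24 h plating, 7-pt dose response, 24 h at 37 C/5% CO2; FLuc then NanoLuc reagent, 10 min each, luminescence; DMSO/positive control normalized.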

[4] = qHTS for Activators of Parkin Expression: LOPAC Validation Assay (FLuc Reporter) (AID 720573)
Procedure, shortened: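 FLuc signal from Parkin-promoter coincidence reporter neuronal cells, normalized to DMSO and positive control (100%). Cells (1,500/well) pre-incubated 24 h, then exposed to LOPAC compounds in 7-point dose response for 24 h at 37 C, 5% CO2.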

[5] = molecular target: Hexokinase-4 (Homo sapiens) + Glucokinase regulatory protein (Homo sapiens) (UniProt P35557+Q14397); assay: qHTS assay for inhibitors of recombinant human GCK-GKRP interaction: Diaphorase-coupled assay (AID 743205)
Procedure, shortened: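 A kinetic fluorescence read (Ex 525/Em 590 nm, every minute for 30 minutes) tracked resorufin from a G6PDH-diaphorase coupled GCK reaction. It contained 10 nM GST-GCK, 10 nM FLAG-GKRP, 5 mM glucose, 0.4 mM ATP in Hepes pH 7.6. Normalized to with/without-enzyme DMSO controls.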

[6] = qHTS for small molecule inhibitors of Yes1 kinase: Counter Assay (AID 686950);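 note: no kinase present so only ADP-Glo detection of a fixed ADP amount is tested; luminescence from ADP-Glo reporting ADP in a fixed ATP and ADP mixture; series mostly up to about 77 µM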
Procedure, shortened: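 Luminescence read-out from ADP-Glo quantifies a fixed ADP amount (0.02 mM ADP with 0.08 mM ATP) after 60 min at room temperature; signal is normalized between DMSO wells with ATP/ADP and with 0.1 mM ATP alone.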

Chain of Hexokinase-4 (Homo sapiens) + Glucokinase regulatory protein (Homo sapiens) (P35557 whole entry, looked up): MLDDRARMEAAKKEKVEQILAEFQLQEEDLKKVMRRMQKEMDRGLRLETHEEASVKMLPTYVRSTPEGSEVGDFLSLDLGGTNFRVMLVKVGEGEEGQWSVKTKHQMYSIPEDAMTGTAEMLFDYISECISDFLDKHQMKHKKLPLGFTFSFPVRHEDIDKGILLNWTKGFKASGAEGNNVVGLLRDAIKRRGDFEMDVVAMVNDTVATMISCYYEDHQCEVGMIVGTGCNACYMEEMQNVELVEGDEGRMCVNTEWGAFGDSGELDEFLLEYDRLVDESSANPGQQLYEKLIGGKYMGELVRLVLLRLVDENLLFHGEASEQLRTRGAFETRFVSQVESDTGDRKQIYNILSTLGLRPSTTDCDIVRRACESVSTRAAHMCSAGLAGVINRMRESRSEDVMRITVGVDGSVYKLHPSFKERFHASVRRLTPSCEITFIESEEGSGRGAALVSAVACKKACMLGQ
Chain of Hexokinase-4 (Homo sapiens) + Glucokinase regulatory protein (Homo sapiens) (Q14397 whole entry, looked up): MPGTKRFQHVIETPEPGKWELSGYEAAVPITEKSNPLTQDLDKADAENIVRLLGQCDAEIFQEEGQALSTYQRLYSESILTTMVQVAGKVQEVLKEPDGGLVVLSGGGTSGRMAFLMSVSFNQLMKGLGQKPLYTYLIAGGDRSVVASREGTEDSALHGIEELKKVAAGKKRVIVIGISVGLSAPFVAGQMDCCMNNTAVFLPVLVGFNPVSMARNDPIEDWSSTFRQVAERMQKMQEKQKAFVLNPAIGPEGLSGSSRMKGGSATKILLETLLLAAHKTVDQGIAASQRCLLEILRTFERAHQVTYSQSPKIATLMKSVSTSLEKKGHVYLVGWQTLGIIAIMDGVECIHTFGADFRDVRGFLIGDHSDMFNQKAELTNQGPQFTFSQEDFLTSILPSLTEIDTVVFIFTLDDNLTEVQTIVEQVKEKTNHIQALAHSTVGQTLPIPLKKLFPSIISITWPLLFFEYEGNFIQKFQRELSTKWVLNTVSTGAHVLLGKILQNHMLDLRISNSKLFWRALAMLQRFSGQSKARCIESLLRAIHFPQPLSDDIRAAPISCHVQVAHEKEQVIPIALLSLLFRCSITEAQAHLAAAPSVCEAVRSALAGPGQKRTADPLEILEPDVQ
Chain of Arylsulfatase A (Homo sapiens) (P15289 whole entry, looked up): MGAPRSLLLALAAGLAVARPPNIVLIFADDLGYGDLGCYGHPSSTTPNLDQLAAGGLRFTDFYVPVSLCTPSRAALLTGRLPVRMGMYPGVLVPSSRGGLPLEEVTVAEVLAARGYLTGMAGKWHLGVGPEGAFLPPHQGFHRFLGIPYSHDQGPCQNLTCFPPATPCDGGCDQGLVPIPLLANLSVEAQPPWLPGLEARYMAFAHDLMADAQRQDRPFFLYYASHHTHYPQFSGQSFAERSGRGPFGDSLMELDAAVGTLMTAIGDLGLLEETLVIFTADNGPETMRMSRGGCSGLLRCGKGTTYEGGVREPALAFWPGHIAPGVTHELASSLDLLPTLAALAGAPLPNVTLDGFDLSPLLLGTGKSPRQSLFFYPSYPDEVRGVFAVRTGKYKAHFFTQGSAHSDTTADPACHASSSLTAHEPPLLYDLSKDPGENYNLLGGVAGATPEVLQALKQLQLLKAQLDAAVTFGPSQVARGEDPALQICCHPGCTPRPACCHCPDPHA

## N=c1c[n+](N2CCOCC2)[n-]o1
[1]
  Potency: inactive
[2]
  outcome: inactive
[3]
  Potency: inactive
[4]
  outcome: inactive
[5]
  outcome: inactive

## CCN(CC)CCCC(C)Nc1c2ccc(Cl)cc2nc2ccc(OC)cc12 (stereo unspecified)
[1]
  Potency: inactive
[2]
  outcome: inactive
[3]
  Potency: inactive
[4]
  outcome: inactive
[5]
  outcome: inactive

## CC[C@H]1CN2CCc3cc(OC)c(OC)cc3[C@@H]2C[C@@H]1C[C@H]1NCCc2cc(OC)c(OC)cc21
[1]
  Potency: inactive
[2]
  outcome: inactive
[3]
  Potency: inactive
[5]
  outcome: inactive

## CC1=C(CC(=O)O)c2cc(F)ccc2/C1=C\c1ccc(S(C)(=O)=O)cc1
[1]
  Potency: inactive
[2]
  outcome: inactive
[3]
  Potency: inactive
[4]
  outcome: inactive
[5]
  outcome: inactive

## CC(CN(C)C)CN1c2ccccc2CCc2ccccc21 (stereo unspecified)
[1]
  Potency: inactive
[2]
  outcome: inactive
[3]
  Potency: inactive
[4]
  outcome: inactive
[5]
  outcome: inactive

## CC(C(O)c1ccc(O)cc1)N1CCC(Cc2ccccc2)CC1 (stereo unspecified)
[1]
  Potency: inactive
[2]
  outcome: inactive
[3]
  Potency: inactive
[4]
  outcome: inactive
[5]
  outcome: inactive

## CCN(CC)CCNC(=O)c1c(C)[nH]c(/C=C2\C(=O)Nc3ccc(F)cc32)c1C
[6]
  outcome: inactive

## CSc1ccc2c(c1)C(N1CCN(C)CC1)Cc1ccccc1S2 (stereo unspecified)
[1]
  Potency: inactive
[2]
  outcome: inactive
[3]
  Potency: inactive
[4]
  outcome: inactive

## CNCCC(Oc1ccc(C(F)(F)F)cc1)c1ccccc1 (stereo unspecified)
[2]
  outcome: inactive
[3]
  Potency: inactive
[4]
  outcome: inactive
[5]
  outcome: inactive

## OCc1cc(C(O)CNCCCCCCOCCCCc2ccccc2)ccc1O (stereo unspecified)
[1]
  Potency: inactive
[2]
  outcome: inactive
[3]
  Potency: inactive
[4]
  outcome: inactive

## COCCOC(=O)C1=C(C)NC(C)=C(C(=O)OC/C=C/c2ccccc2)C1c1cccc([N+](=O)[O-])c1 (stereo unspecified)
[2]
  outcome: inactive
[3]
  Potency: 5.17 µM (active)
[4]
  outcome: inactive
[5]
  outcome: inactive

## C#CCN(C)Cc1ccccc1
[2]
  outcome: inactive
[3]
  Potency: inactive
[4]
  outcome: inactive
[5]
  outcome: inactive

## CSc1ccc2c(c1)N(CCC1CCCCN1C)c1ccccc1S2 (stereo unspecified)
[2]
  outcome: inactive
[3]
  Potency: inactive
[4]
  outcome: inactive
[5]
  outcome: inactive

## NC1CCN(c2cccc(Cl)n2)CC1
[2]
  outcome: inactive
[3]
  Potency: inactive
[4]
  outcome: inactive
[5]
  outcome: inactive

## Cc1cc(N)c2ccccc2[n+]1CCCCCCCCCC[n+]1c(C)cc(N)c2ccccc21
[1]
  Potency: inactive
[2]
  outcome: inactive
[3]
  Potency: inactive
[4]
  outcome: inactive
[5]
  outcome: inactive

## CCN(CC)CCOC(=O)C1(C2CCCCC2)CCCCC1
[2]
  outcome: inactive
[3]
  Potency: inactive
[4]
  outcome: inactive
[5]
  outcome: inactive

## CC(=O)OCC(=O)[C@@]1(O)CC[C@H]2[C@@H]3CCC4=CC(=O)CC[C@]4(C)[C@H]3C(=O)C[C@@]21C
[1]
  Potency: inactive
[2]
  outcome: inactive
[3]
  Potency: inactive
[4]
  outcome: inactive
[5]
  outcome: inactive

## CC(C)(C)[C@]1(O)CCN2C[C@H]3c4ccccc4CCc4cccc(c43)[C@@H]2C1
[1]
  Potency: inactive
[2]
  outcome: inactive
[3]
  Potency: inactive
[4]
  outcome: inactive
[5]
  outcome: inactive

## CNCC(O)c1ccc(O)c(O)c1 (stereo unspecified)
[2]
  outcome: inactive
[3]
  Potency: inactive
[4]
  outcome: inactive
[5]
  outcome: inactive

## CCCCCCCCCCCCCCCC(=O)NCCO
[1]
  Potency: inactive
[2]
  outcome: inactive
[3]
  Potency: inactive
[4]
  outcome: inactive
[5]
  outcome: inactive

## CC(C)C(=O)c1c(C(C)C)nn2ccccc12
[1]
  Potency: inactive
[2]
  outcome: inactive
[3]
  Potency: inactive
[4]
  outcome: inactive
[5]
  outcome: inactive

## CC(C)NC[C@H](O)c1ccc(O)c(O)c1
[1]
  Potency: inactive
[2]
  outcome: inactive
[3]
  Potency: inactive
[4]
  outcome: inactive
[5]
  outcome: inactive

## OCCN1CCN(CCCN2c3ccccc3Sc3ccc(Cl)cc32)CC1
[1]
  Potency: inactive
[2]
  outcome: inactive
[3]
  Potency: inactive
[4]
  outcome: inactive
[5]
  outcome: inactive

## CN(C)CC[C@@H](c1ccc(Cl)cc1)c1ccccn1
[2]
  outcome: inactive
[3]
  Potency: inactive
[4]
  outcome: inactive
[5]
  outcome: inactive

## CCN(CC)C(C)CN1c2ccccc2Sc2ccccc21 (stereo unspecified)
[5]
  outcome: inactive
